Screening data as filed in PubChem BioAssay.
Sampled rows, rich in hits. Any-hit rate of the full collection: about 1.4%.
MLL AF4-AF9 inh – inhibitors of human MLL-AF4/AF9 interaction. P42568. AlphaScreen, biotin-AF4 peptide binding to FLAG-AF9. inhibition, % at 10 µM. 350,000 tested, 0.47% active. AID 651704;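 active = every replicate reaching a set inhibition limit, whatever the replicate mean, cut at about 25% in these data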;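 also: 0% = plate neutral control median and 100% = total signal loss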
Target sequence (P42568 whole entry, looked up): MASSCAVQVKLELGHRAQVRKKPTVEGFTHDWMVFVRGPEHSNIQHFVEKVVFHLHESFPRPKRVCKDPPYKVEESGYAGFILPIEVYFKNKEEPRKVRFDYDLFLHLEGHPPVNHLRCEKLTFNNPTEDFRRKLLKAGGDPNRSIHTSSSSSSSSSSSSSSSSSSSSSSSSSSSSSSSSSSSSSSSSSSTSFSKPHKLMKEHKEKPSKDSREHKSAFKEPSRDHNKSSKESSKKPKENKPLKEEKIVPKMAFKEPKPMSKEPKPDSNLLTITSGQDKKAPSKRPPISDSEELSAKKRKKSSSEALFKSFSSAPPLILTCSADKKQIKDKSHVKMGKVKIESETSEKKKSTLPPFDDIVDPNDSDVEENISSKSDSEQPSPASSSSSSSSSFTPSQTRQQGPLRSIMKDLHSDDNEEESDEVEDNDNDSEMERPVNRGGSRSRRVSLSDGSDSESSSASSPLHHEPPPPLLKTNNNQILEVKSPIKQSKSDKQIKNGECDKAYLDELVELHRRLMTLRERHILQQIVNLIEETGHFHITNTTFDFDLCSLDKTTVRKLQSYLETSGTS
ERAP1 inh – inhibitors of human ERAP1 aminopeptidase | Q9NZ08 | recombinant ERAP1, Leu-AMC fluorescence, 60 min | inhibition, % at 10.7 µM | 340,000 tested, 0.15% active | AID 652197;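 active = mean replicate inhibition of at least 30%, or all replicates individually reaching that 30% level; inactive = mean below 30% and not every replicate reaching it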;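 also: 0% = neutral control wells and 100% = L-leucinethiol positive control wells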
RAD54 branch – inhibitors of human RAD54 branch migration; Q92698; RAD54 Holliday junction branch migration, FAM/BHQ fluorescence; inhibition, % at 10.4 µM; 360,000 tested, 0.14% active; AID 602329;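 active = mean normalized replicate activity at least 40 and at least half of replicates scoring 40 or more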;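 also: 0% = median of neutral control wells and 100% = median of positive control wells; inhibitors cause a drop in the FAM fluorescence signal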
RAD52 inh – RAD52 (human) annealing inhibition | recombinant RAD52 DNA annealing, FRET fluorescence | P43351 | inhibition, % at 18.7 µM | 360,000 tested, 0.46% active;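 active = every replicate showing at least 50% inhibition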
PGC1a acetyl inh – lowers PGC1a acetylation signal in U2OS cells. AlphaScreen anti-acetyl-lysine; with virally co-expressed GCN5 acetyltransferase. inhibition, % at 15.6 µM. 350,000 tested, 0.17% active. AID 651687;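 active = every replicate shows inhibition of at least 40%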;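 also: 0% = neutral control wells and 100% = positive control wells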
INS-1E GSIS act – primary screen for activators of insulin secretion dependent on glucose, INS-1E cells, GLuc reporter luminescence | INS-1E GLuc reporter insulin secretion, 2-3 h | activation, % at 16.6 µM | 370,000 tested, 0.61% active;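 active = lowest replicate activation of at least 40%, so every replicate reaches that level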;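 also: 0% = median of neutral control wells and 100% = median of IBMX positive control wells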
Numbers without * were called inactive; i = inactive; · = no result shown.

SMILES	MLL AF4-AF9 inh	ERAP1 inh	RAD54 branch	RAD52 inh	PGC1a acetyl inh	INS-1E GSIS act
OC[C@H]1[C@@H](c2ccccc2)C2(CN(CC3CC3)C2)N1Cc1nccs1	3.3	2.1	·	-26.2	-5.9	7.4
CN(C)CCCN1c2ccc3ccccc3c2Sc2cccc(Cl)c21	33.0*	0.1	·	32.8	-2.6	·
CCCC(=O)Nc1ccc2c(c1)C(=O)N(C)C[C@@H](OC)[C@H](C)CN(Cc1ccccc1OC)[C@H](C)CO2	-2.5	-4.6	-2.5	4.8	-12.6	6.1
O=C(c1ccccc1)c1c2c(cc3sc4ccccc4[n+]13)-c1cccc3cccc-2c13	·	·	105.0*	·	-2.7	-43.4
C[C@H](CO)N1C[C@H](C)[C@@H](CN(C)Cc2ccccc2)Oc2ccc(N(C)C)cc2CC1=O	16.7	0.1	1.9	4.6	-22.7	-8.3
COc1ccccc1S(=O)(=O)N(C)C[C@H]1OCc2ccccc2-c2c(n(C)c3ccccc23)C(=O)N([C@@H](C)CO)C[C@@H]1C	2.0	-1.1	-5.9	16.2	0.4	-6.2
CCOC(=O)c1c(S(=O)(=O)NCCc2ccc(OC)c(OC)c2)c(C)n(C)c1C	-1.8	0.7	-4.3	-9.1	14.7	51.2*
COc1ccc(CN2C[C@@H](C)[C@H](OC)CN(C)C(=O)c3ccc(NC(C)=O)cc3OC[C@H]2C)cc1	-0.2	-1.6	·	-5.0	-0.9	·
C[C@H]1C(C(=O)N(C)C2CCCCC2)=Cc2c(n(-c3ccc(F)cc3)c(=O)n2CCCOc2ccccc2)C=C1c1ccccc1	83.6*	-1.5	·	1.5	·	-16.3
COc1ccc(CNC(=S)Nc2ccc3nc(N4CCOCC4)cc(C)c3c2)cc1	-1.6	-0.3	·	-8.8	0.6	6.8
CN(C)CCNc1ncnc2c1sc1nc(N3CCOCC3)c3c(c12)CC(C)(C)SC3	·	·	27.2	·	-27.3	·
COc1cccc(CNc2ccc3c(c2)ncn3C(C)C)c1OC	47.9*	6.6	-5.5	-6.3	5.0	15.8
OCCN=c1cc(-c2ccccc2)oc2ccc(Cl)cc12	·	·	81.7*	·	12.9	·
Cc1ccccc1-c1n[nH]c(=S)n1/N=C/c1c(C)nn(-c2ccccc2)c1C	·	·	7.3	·	·	90.5*
Cc1ccc(CN(CC(O)COc2cccc3[nH]cc(C)c23)C(C)(C)C)cc1 (stereo not drawn)	29.3*	3.4	-2.6	-6.0	-89.6	-18.6
CCCNC(=O)N1CCC2(CC1)CN(C(C)=O)[C@H](CO)c1c2c2ccc(OC)cc2n1C	-0.3	·	·	·	2.0	26.9
C[C@H]1CN(C)C(=O)Cc2cc(N(C)C)ccc2O[C@@H]1CN(C)S(C)(=O)=O	·	·	·	·	·	14.8
COc1cc(OC)c2c(-c3ccccc3)cc(=O)oc2c1C(CCN1CCCCC1)c1ccc(N(C)C)cc1 (stereo not drawn)	·	·	7.4	·	20.5	·
COc1ccc(CCNc2oc(-c3ccc(OC)c(OC)c3)nc2P(=O)(OC)OC)cc1OC	·	·	·	·	·	67.9*
C[C@@H]1CN([C@H](C)CO)C(=O)Cc2cc(NC(=O)Nc3ccc(C(F)(F)F)cc3)ccc2O[C@@H]1CN(C)C(=O)NC1CCCCC1	·	·	·	·	2.4	-13.4
O=C(NCc1cc(Cl)cc(Cl)c1)c1ccc2nc([C@@H]3O[C@H](CO)[C@@H](O)[C@H]3O)[nH]c2c1	-2.6	-1.6	-0.4	-19.8	4.4	55.8*
Cc1cc(NC(=O)c2n[nH]c(=O)c3ccccc23)ccc1Br	-3.7	-1.3	·	-4.4	·	6.7
CC(C)(C)Nc1scc(-c2ccccc2)[n+]1-c1ccccc1	28.2*	-0.8	·	-6.2	1.4	48.7
C#CC(=O)CC1(CN(Cc2ccccc2)C(=O)OC(C)(C)C)CCCCC1	-3.6	-0.7	-8.9	-4.4	-3.5	53.9*
Cn1cc(/C=C/c2cc[n+](C)cc2)c2cc(F)ccc21	·	66.3*	i	i	-1.4	·
SMILES	MLL AF4-AF9 inh	ERAP1 inh	RAD54 branch	RAD52 inh	PGC1a acetyl inh	INS-1E GSIS act
CCOC(=O)C(C)Oc1cccc2c(=O)n(CC(=O)NCc3ccccc3)ccc12 (stereo not drawn)	-5.3	-2.9	-1.0	-13.0	-11.9	4.6
COc1ccc(C(=O)N2c3cc4c(cc3C(C)=CC2(C)C)OCO4)cc1	32.2*	·	-0.7	·	-22.3	·
CN(C)c1ccc(/C=C(\C#N)c2ccccc2)cc1	·	·	8.5	·	-2.1	·
C(CCCN1CCCCC1)CCN1CCCCC1	-0.4	1.5	-3.8	4.8	-6.4	·
Oc1ccc(/C=N/N(Cc2ccccc2)c2ccccc2)c(O)c1O	27.0*	10.4	·	-8.3	2.5	-11.3
Cc1ccc(-n2sc3ccccc3c2=O)cc1	·	·	·	·	·	5.7
O=C(Nc1ccccc1)N1C[C@@H]2N[C@H](C1)[C@@H]2c1ccc(/C=C/c2ccccc2)cc1	28.8*	-0.2	·	72.2*	-37.6	12.5
CC1=CC(C)C2(COC(c3ccc[n+](C)c3)OC2)C(C)C1 (stereo not drawn)	-2.3	106.5*	·	-14.6	-13.2	-9.1
O=C(NCCC1CCCCN1S(=O)(=O)c1ccc(F)cc1)C(=O)NCc1cccnc1 (stereo not drawn)	0.8	0.5	-0.9	-8.1	11.3	49.7*
COc1ccc(CO/N=C/c2c(C)[nH]c(=O)[nH]c2=O)cc1	·	·	2.4	·	2.6	44.0*
C[C@@H]1CN([C@@H](C)CO)C(=O)c2cc(N(C)C)ccc2O[C@H]1CN(C)Cc1ccc(Oc2ccccc2)cc1	44.6*	1.0	-6.7	-0.7	-5.0	-13.2
C#CCn1c(=NC(=O)c2ccco2)sc2cccc(Cl)c21	30.5*	-2.0	·	-12.9	·	-2.0
COCC(=O)N1C[C@H](C)[C@@H](OC)CN(C)C(=O)c2cc(NC(=O)Nc3cccc(F)c3)ccc2OC[C@@H]1C	-2.2	-0.9	·	6.1	13.7	-1.2
Cc1c(C(=O)N(Cc2ccc(N(C)C)cc2)C2CCS(=O)(=O)C2)oc2ccccc12 (stereo not drawn)	61.1*	6.1	·	-11.4	5.4	4.5
CN1C(=O)C(N=Nc2ccc([N+](=O)[O-])cc2)SC1=S (stereo not drawn)	43.8*	-7.4	-6.6	-23.7	-0.5	·
CCC(=O)OCC(=O)N=c1sccn1Cc1ccccc1Cl	-0.9	0.3	-7.5	-15.2	3.7	17.0
CO[C@@H]1CN(C)C(=O)c2ccc(NC(=O)Nc3ccccc3)cc2OC[C@@H](C)N(CC2CC2)C[C@@H]1C	4.9	3.2	-8.3	10.4	3.8	-10.3
Oc1cccc(/C=N/N(Cc2ccccc2)c2ccccc2)c1	8.4	-2.0	·	-28.4	-2.7	9.5
CNC(=O)C[C@@H]1CC[C@H]2[C@@H](COc3ccc(NC(=O)C4CC4)cc3C(=O)N2C)O1	·	·	-12.1	·	-2.7	8.3
